# According to PubChem BioAssay:
# Active and inactive are the calls of the source.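 The calls were made as follows, unless noted: active = visually confirmed hit in the image check and inhibition above 20%; inconclusive = visually confirmed hit but inhibition not above 20%; inactive = no visual hit in the image check.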
# Columns and labels:
# [1] = inhibitors of TNFa-induced NFkB p65 translocation, primary screen, imaging, HUVEC, MLSMR starter and 10KST1 sets (AID 438;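 active = inhibition above 20% together with a positive visual image hit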;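 also: compound added about 3h40 before a 20 min TNFalpha stimulation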;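 as to inhibition: signal is the nuclear over cytoplasmic p65 intensity ratio per well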); details: HUVEC TNFa-induced p65 nuclear translocation; cell count: measured here: nuclei count (cytotoxicity indicator), at 2.08 µM; inhibition: at 2 µM, stronger effect = higher value, 0% TNFa-plus-vehicle, 100% no-TNFa wells
# [2] = inhibitors of mutant huntingtin aggregation, primary screen, imaging, exon1htt(103Q)mCFP cells, high-content imaging (AID 483;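 active = visual image review flags a hit and inhibition of aggregation exceeds 20%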;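 also: compound exposure lasted 3 days before fixation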;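 as to nuclei count: percent of the per-plate median nuclei count of sample wells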); details: exon1htt(103Q)mCFP cell line, aggregate imaging, at 2 µM; inhibition of aggregation: stronger effect = higher value; nuclei count: measured here: cell count, toxicity
# [3] = inhibitors of E-selectin induction by TNFa, primary screen, imaging, HUVEC, immunofluorescence, MLSMR starter and 10KST1 sets (AID 487); details: HUVEC TNFalpha-induced E-selectin immunofluorescence imaging, at 2 µM; inhibition: stronger effect = higher value; nuclei count: measured here: cell number, toxicity;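 as to inhibition: signal is fraction of cell area covered by stained E-selectin grains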;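 as to nuclei count: 100% = median nuclei count of all wells on the same plate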
# [4] = target: Voltage-gated potassium channel subunit beta-2 (Rattus norvegicus) (UniProt P62483); assay: KvBeta enzyme negative modulators, primary screen, biochemical, NADPH fluorescence (AID 622;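 active = fluorescence slope higher than the sample average by over 3 SD, cut at about -0.22 in these data, passing the limit was not always enough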;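 also: slope of raw intensity against log time taken from 70 to 1610 s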); details: recombinant KvBeta, 4-cyanobenzaldehyde reduction, at 10 µM, stronger effect = higher value
# [5] = target: Voltage-gated potassium channel subunit beta-2 (Rattus norvegicus) (UniProt P62483); assay: KvBeta positive modulators, primary screen, biochemical, NADPH fluorescence (AID 623;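 active = NADPH fluorescence slope more negative than the mean of all samples by about 3 SD, 99.7% confidence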;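 also: fluorescence intensity change per second fitted from 20 to 320 s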); details: Recombinant KvBeta, NADPH fluorescence decrease slope, 10 min; at 10 µM; stronger effect = lower value
# [6] = target: Alpha-2C adrenergic receptor (Homo sapiens) (UniProt P18825); assay: modulators of alpha2C/GIRK thallium flux, primary screen, cell-based, HEK293 alpha2C/GIRK1/2 (AID 624;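 active = fluorescence slope after compound addition differing from the mean of all screened samples at 99.7% confidence, in either direction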;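 also: slope of fluorescence ratio to pre-addition baseline per second over 15 to 24 s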); details: thallium flux BTC fluorescence, at 10 µM, actives lie on both sides
# [7] = inhibitors of Sendai virus-induced IRF3 signaling, primary screen, TLR/RLR signaling modifier project, cell-based, Sendai virus stimulus, luciferase, 10K MLSCN set (AID 602276;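 active = inhibition at or above 50% at 10 µM; inactive = inhibition below 50%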;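 also: firefly luciferase from ISG56 promoter only with Renilla not read in this screen; 0% = Sendai virus plus DMSO and 100% = medium plus DMSO without virus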); details: HEK293 RL24 IRF3 luciferase reporter, at 10 µM, stronger effect = higher value
# [8] = inhibitors of poly I:C-induced TLR3 signaling, primary screen, cell-based, poly I:C stimulus, luciferase, 10K MLSCN set (AID 602277;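 active = inhibition of the reporter signal at or above 50%; inactive = inhibition below 50%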); details: HEK293-TLR3 RL24 IRF3 luciferase reporter, at 10 µM, stronger effect = higher value
# Sequence of Alpha-2C adrenergic receptor (Homo sapiens) (P18825 whole entry, looked up): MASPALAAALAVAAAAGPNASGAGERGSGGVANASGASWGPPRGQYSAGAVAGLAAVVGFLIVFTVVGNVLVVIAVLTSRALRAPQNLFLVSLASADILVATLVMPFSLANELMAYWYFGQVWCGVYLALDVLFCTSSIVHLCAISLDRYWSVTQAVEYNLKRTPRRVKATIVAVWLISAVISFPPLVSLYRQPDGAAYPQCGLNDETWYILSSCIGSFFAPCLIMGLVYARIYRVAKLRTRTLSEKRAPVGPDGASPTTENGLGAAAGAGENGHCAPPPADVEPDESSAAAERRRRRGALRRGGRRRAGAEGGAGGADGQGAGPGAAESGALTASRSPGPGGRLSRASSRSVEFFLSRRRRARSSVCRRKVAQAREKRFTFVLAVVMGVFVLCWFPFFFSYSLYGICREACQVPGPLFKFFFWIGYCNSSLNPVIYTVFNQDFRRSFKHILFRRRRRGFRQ
# Sequence of Voltage-gated potassium channel subunit beta-2 (Rattus norvegicus) (P62483 whole entry, looked up): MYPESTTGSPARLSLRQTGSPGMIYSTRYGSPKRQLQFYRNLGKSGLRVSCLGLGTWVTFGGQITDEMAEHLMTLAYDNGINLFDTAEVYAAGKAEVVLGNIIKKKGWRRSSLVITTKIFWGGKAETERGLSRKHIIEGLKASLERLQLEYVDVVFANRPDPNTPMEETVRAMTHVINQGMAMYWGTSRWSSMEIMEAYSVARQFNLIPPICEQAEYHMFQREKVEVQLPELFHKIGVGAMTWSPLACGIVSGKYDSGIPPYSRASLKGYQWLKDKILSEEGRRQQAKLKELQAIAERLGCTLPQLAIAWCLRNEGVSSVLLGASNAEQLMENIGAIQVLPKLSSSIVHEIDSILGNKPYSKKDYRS
Structure (SMILES),cell count [1],inhibition [1],inhibition of aggregation [2],nuclei count [2],inhibition [3],nuclei count [3],fluorescence slope [4],NADPH fluorescence slope [5],slope [6],inhibition [7],inhibition [8]
CCCC(=O)Nc1cc(C)c(NC(=O)c2ccccn2)cn1,418,13.7% (inactive),19.4% (inactive),89.7%,-10.2% (inactive),110%,-0.606 (inactive),-5.2e-05 (inactive),0.007 (inactive),4.7% (inactive),11.8% (inactive)
CN(CC(=O)Nc1ccc2c(c1)OCCO2)S(=O)(=O)c1ccc(Br)s1,315,-1.9% (inactive),-7.8% (inactive),100%,-21% (inactive),98.5%,-0.403 (inactive),-4.9e-05 (inactive),0.00399 (inactive),-3.5% (inactive),10.4% (inactive)
CC1CCN(CCn2c(=S)[nH]c3ncccc3c2=O)CC1,508,7.1% (inactive),-13.9% (inactive),115%,-9.3% (inactive),105%,-0.411 (inactive),-3.5e-05 (inactive),0.00346 (inactive),10.2% (inactive),26.9% (inactive)
O=C(c1ccccc1F)N1CCN(Cc2cccc(Cl)c2)CC1,649,3% (inactive),10.9% (inactive),99.3%,-3.6% (inactive),98.3%,-0.654 (inactive),1.7e-05 (inactive),0.00876 (inactive),9.77% (inactive),10.5% (inactive)
Cc1cnc(C(=O)Nc2nnc(C(C)C)s2)cn1,569,-8.8% (inactive),10.8% (inactive),107%,-28.6% (inactive),118%,-0.5 (inactive),-3.3e-05 (inactive),0.00641 (inactive),-25.1% (inactive),-89.5% (inactive)
C=CC(O)(C#CCN(CC)CC)c1ccccc1 (centres undefined),740,-36% (inactive),-18.5% (inactive),107%,-53.6% (inactive),110%,-0.596 (inactive),-5e-05 (inactive),0.0061 (inactive),4.67% (inactive),11.4% (inactive)
N#CCC(=O)N1CCn2c1nc1ccccc12,301,-3.4% (inactive),-20.8% (inactive),94.4%,-16.4% (inactive),101%,-0.492 (inactive),-3.8e-05 (inactive),0.00588 (inactive),11.2% (inactive),24.2% (inactive)
O=C1NC2(Nc3ccccc31)C(=O)Nc1ccccc12 (centres undefined),361,-4.3% (inactive),6.1% (inactive),102%,-129% (inactive),106%,-0.355 (inactive),-4.5e-06 (inactive),0.00484 (inactive),13.7% (inactive),37.4% (inactive)
COC(=O)c1[nH]c2ccc(C)cc2c1NC(=O)CN1CCCc2ccccc21,408,3.1% (inactive),21.6% (inactive),83.4%,-29.9% (inactive),106%,-0.39 (inactive),-4.8e-05 (inactive),0.00333 (inactive),21.5% (inactive),12% (inactive)
CCOC(=O)N1CCN(S(=O)(=O)c2ccc(OCC)c(C)c2)CC1,604,-11.1% (inactive),-7.7% (inactive),106%,8.2% (inactive),102%,-0.625 (inactive),-3.8e-06 (inactive),0.00615 (inactive),0.885% (inactive),11.9% (inactive)
CCc1nnc(NC(=O)CN2CCN(c3ccccc3OC)CC2)s1,287,6.2% (inactive),-10% (inactive),102%,3.6% (inactive),97.4%,-0.616 (inactive),-2e-05 (inactive),0.00643 (inactive),7.27% (inactive),27.9% (inactive)
COc1cc2c3c(c1)/C(=C1/SC(NC(C)=O)=NC1=O)C(=O)N3C(C)(C)C=C2C,381,-2% (inactive),7.7% (inactive),91.9%,-35.9% (inactive),91%,-0.467 (inactive),-2e-05 (inactive),0.00288 (inactive),18% (inactive),16.3% (inactive)
CCOC(=O)/C=C1\SCC(=O)N1Cc1ccc(Br)cc1,562,-4.8% (inactive),-14.9% (inactive),96%,-49.7% (inactive),116%,-0.462 (inactive),-0.000366 (inactive),0.00633 (inactive),10.8% (inactive),20% (inactive)
Cc1csc(SCc2nc3sc4c(c3c(=O)[nH]2)CCC4)n1,562,1.9% (inactive),0.1% (inactive),116%,-229% (inactive),171%,-0.553 (inactive),-1.4e-05 (inactive),0.00536 (inactive),13% (inactive),1.21% (inactive)
